TROY NFkB inh – TROY signaling inhibition; Q293 LMP1-TROYcd NF-kB luciferase reporter, 4 h; inhibition, % at 10 µM; actives 0.98% (n = 360,000); AID 1347056;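 active = compounds whose plate-normalised and pattern-corrected inhibition of the luciferase reporter signal at the single screening dose is 50% or more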
PAX8 reporter – lowers PAX8-driven luciferase in RMG-I cells; actives 1.2% (n = 360,000); inhibition, % at 12.6 µM; RMG-I TPO-luciferase reporter, SteadyGlo, 24 h; AID 652154;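 active = mean replicate inhibition at least 60% with every replicate also reaching 60%; inconclusive = only one of the two criteria is met; inactive = mean below 60% and not all replicates reaching 60%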;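 note: luciferase light reporting Pax8 driven TPO promoter activity; plate controls were median of neutral control wells for no effect and mitoxantrone controls for full effect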
LGR2 antag – Drosophila LGR2 receptor signaling inhibition; HEK293 LGR2, CRE-luciferase, bursicon-stimulated, 4 h; inhibition, % at 9.99 µM; actives 0.35% (n = 380,000);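 active = drop in luminescence signal, shown as inhibition above about 50% in the replicate tests, limit read from the data, passing the limit was not always enough; inconclusive = probably only some replicates passing the limit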;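 note: agonist challenge used bursicon conditioned medium at about half maximal strength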
EWS-Fli inh – blocks EWS/Fli oncoprotein-driven transcription | A673 NR0B1-luciferase reporter, viability-normalised | inhibition, % at 12.6 µM | actives 0.67% (n = 350,000);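 active = mean inhibition of at least 50% after viability correction, with every replicate also passing that limit; inconclusive = mean reaches 50% but only one of two replicates passes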;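 note: firefly luciferase signal divided by Alamar Blue viability fluorescence both relative to DMSO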
TWEAK-Fn14 inh – blocks TWEAK-Fn14 interaction in a reporter cell assay; AID 1159606; actives 2% (n = 360,000); TWEAK-stimulated Fn14 reporter cells, luciferase luminescence, 8 h; inhibition, % at 10 µM; in the data active = inhibition above about 50%
EBV LMP1 NFkB – inhibitors of Epstein-Barr LMP1-induced NF-kappaB reporter; LMP1-induced NF-kappaB luciferase reporter cells, luminescence; inhibition, % at 12.5 µM; actives 0.69% (n = 350,000); in the data active = inhibition above about 41%; inconclusive = no clear call, values can overlap the other calls;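 note: 0% = neutral control wells and 100% = reference inhibitor control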
* hit, by the source's call; ? = inconclusive; . = no result shown; ! = not active in a repeat. Rows were chosen to be rich in hits. Some 3.1% of all compounds tested hit in one or more screens of this group.

SMILES | TROY NFkB inh | PAX8 reporter | LGR2 antag | EWS-Fli inh | TWEAK-Fn14 inh | EBV LMP1 NFkB
O=C(Nc1cccc(C(=O)O)c1)Nc1ccc2c(c1)OCO2 | -30.1 | 103.3* | 97.2* | 79.3* | 5.5 | 73.3*
Cc1ccc(S(=O)(=O)N(C)C[C@@H]2Oc3ccc(NS(=O)(=O)c4ccc(F)cc4)cc3CC(=O)N([C@H](C)CO)C[C@@H]2C)cc1 | . | -5.8 | 12.0 | 4.1 | . | .
c1cncc(CNc2ncnc3ccc(-c4ccoc4)cc23)c1 | 46.8 | -18.2 | 8.1 | -12.7 | 83.9* | 46.5*
COCC(=O)N1CC2(C1)CN(C(=O)NC1CCCC1)[C@H](CO)c1c2c2ccc(OC)cc2n1C | . | -11.3 | 5.5 | -1.9 | . | .
COc1cccc(S(=O)(=O)Nc2ccc(C(=O)Nc3ccncc3)cc2)c1 | -1.0 | -14.6 | 3.0 | . | 18.9 | 12.1
C/C(=N\NC1=NCCN1)c1ccc(N)c([N+](=O)[O-])c1 | -20.8 | 4.5 | 10.6 | -8.0 | -6.0 | -5.6
COc1ccc(S(=O)(=O)Nc2ccc3c(c2)C(=O)N([C@H](C)CO)C[C@@H](C)[C@H](CN(C)C(=O)Nc2ccc(C(F)(F)F)cc2)OCCCC[C@H](C)O3)cc1 | . | 76.9* | 1.3 | 18.9 | . | .
CCOc1ccc(/C=N/Nc2cc(N3CCOCC3)ncn2)c(O)c1 | 0.1 | 49.3 | 17.0 | 3.8 | -11.2 | 56.3*
O=C(Nc1ccc(NS(=O)(=O)c2ccccc2)cc1)c1ccc(Cl)cc1 | -23.4 | 13.9 | -11.5 | . | -24.8 | -2.7
CC#CC[N+](C)(C)CCCCCCCCCCCC | 44.9 | 82.6* | 12.4 | 25.6 | 19.8 | 25.3
N/C(Cc1ccc(Cl)cc1)=N\OC(=O)c1ccccc1 | -33.0 | . | -44.8 | . | -89.3 | -3.8
CN(C)C(=O)c1cccc(-c2ccc(C3[C@H]4CNC[C@@H]3N4C(=O)Nc3cc(F)ccc3F)cc2)c1 (stereo partly specified) | . | 2.8 | 5.6 | 0.7 | . | .
COCCSc1nnc(NS(=O)(=O)c2ccc(C)cc2)s1 | 53.6* | 23.0 | 0.8 | 5.9 | -2.3 | -4.7
CC(C)Oc1cc(F)ccc1-c1cc(C(=O)Nc2cccc(C(F)(F)F)c2)[nH]n1 | 55.1* | 39.6 | 0.0 | 8.9 | 70.1* | .
CCCCCn1c(N2CCOCC2)nc2c1c(=O)n(CC(N)=O)c(=O)n2C | 14.3 | . | 26.0 | . | -13.8 | 64.2*
O=C(O)c1ccc(NC(=O)c2cccc(S(=O)(=O)Nc3ccc(C(=O)O)cc3)c2)cc1 | 9.2 | 3.1 | -2.1 | -0.7 | 10.7 | 15.9
COc1ccc(C2=NN(C(=O)COC(=O)c3ccc(S(C)(=O)=O)c([N+](=O)[O-])c3)C(c3ccco3)C2)cc1 (stereo unspecified) | 15.8 | -30.0 | -35.2 | 5.9 | 68.9* | -2.7
CC(C)(C)n1nnnc1C(c1cccc(C#N)c1)N1CCCc2ccccc21 (stereo unspecified) | 38.1 | . | 7.6 | 12.5 | 50.2* | -0.3
O=C1CCCc2c1cc(C(=O)NCc1ccco1)c(=O)n2-c1ccccc1 | -2.2 | -11.1 | . | . | 5.2 | -1.8
NC(=O)c1ccc(Sc2nnc(-c3cccs3)n2CC2CCCO2)c([N+](=O)[O-])c1 (stereo unspecified) | 6.1 | 1.5 | 1.3 | 75.2* | 25.0 | 1.2
C[C@@H]1CN([C@H](C)CO)C(=O)c2cc(NC(=O)Nc3ccc(F)cc3)ccc2O[C@@H](C)CCCCO[C@H]1CN(C)C(=O)C1CCCCC1 | . | 86.0* | 6.6 | 17.4 | . | .
Cc1ccc(Cl)cc1N1CCN(C(=O)c2noc(C)c2[N+](=O)[O-])CC1 | 6.5 | 105.3* | 9.5 | 70.3* | -0.9 | -10.8
O=C(Nc1ccc2c(c1)[C@@H]1C[C@@H](CC(=O)N3CCc4ccccc4C3)O[C@@H](CO)[C@@H]1O2)Nc1ccccc1F | . | 64.3* | 28.3 | 2.5 | . | .
C[C@H](CO)N1C[C@H](C)[C@@H](CN(C)C(=O)Nc2cccc3ccccc23)OCCCC[C@H](C)Oc2ccc(NS(=O)(=O)c3ccc(Cl)cc3)cc2C1=O | . | 42.5 | 14.8 | 10.8 | . | .
O=C(NNC(=O)c1ccco1)c1ccccc1 | -2.5 | -34.4 | -6.6 | -49.1 | 4.8 | 7.4
SMILES | TROY NFkB inh | PAX8 reporter | LGR2 antag | EWS-Fli inh | TWEAK-Fn14 inh | EBV LMP1 NFkB
CO[C@H]1CN(C)C(=O)c2ccc(NC(=O)C3CC3)cc2OC[C@H](C)N(C(=O)CN2CCOCC2)C[C@H]1C | . | -9.0 | 3.9 | 0.6 | . | .
O=C(Nc1cccc(O)c1)c1noc2c1CCCCC2 | 59.3* | . | 16.8 | 43.8 | 81.5* | 31.3
CCS(=O)(=O)N[C@H]1CC[C@@H](CC(=O)NCc2ccc(F)cc2)O[C@@H]1CO | . | 2.8 | 6.4 | 1.3 | . | .
CCN1CCN(Cc2ccc(NC(=O)c3ccc(C)c(NC(=O)c4c[nH]c5cc(C(F)(F)F)ccc5c4=O)c3)cc2C(F)(F)F)CC1 | -2.7 | 79.8* | ? | 63.3*! | -48.8 | 63.3*!
c1cnc2c(c1)ccc1cccnc12 | -1.7 | 76.6*! | 1.6 | 62.2*! | -19.4 | 17.9
C[C@H](CO)N1C[C@H](C)[C@H](CN(C)C)Oc2ccc(NC(=O)NC3CCCCC3)cc2C1=O | . | -10.7 | -22.6 | 0.2 | . | .
CC(C)C[C@H](NC(=O)c1nc[nH]c1C(=O)NCCCCCNC(=O)OC(C)(C)C)C(=O)OC(C)(C)C | 2.7 | 17.0 | 5.7 | 1.1 | -5.5 | -5.2
C[C@H](CO)N1C[C@H](C)[C@@H](CN(C)C(=O)Nc2ccc(C(F)(F)F)cc2)OCCCC[C@H](C)Oc2ccc(NS(=O)(=O)c3cccs3)cc2C1=O | . | 65.0* | 10.5 | 19.4 | . | .
Cc1ccc(S(=O)(=O)Nc2ccc3c(c2)CC(=O)N([C@H](C)CO)C[C@H](C)[C@H](CN(C)C(=O)Nc2ccc(F)cc2)O3)cc1 | . | 5.9 | -9.3 | 2.4 | . | .
COc1cccc(/C=C/C(=O)Nc2cccc(C(C)=O)c2)c1OC | -40.9 | -156.2 | -33.9 | -71.9 | -5.8 | -11.2
CC(C)(O)C#Cc1ccc([C@@H]2[C@H]3CN(C(=O)c4ccncc4)CCCCN3[C@H]2CO)cc1 | . | -4.1 | 2.6 | -18.9 | . | .
Cc1cc(C)c(C#N)c(SCc2nnc(-c3ccccc3[N+](=O)[O-])o2)n1 | 44.8 | -192.4 | -109.6 | -63.7 | -11.7 | -54.0
C[C@H]1CCCCO[C@H](CN(C)Cc2ccc(C(F)(F)F)cc2)[C@@H](C)CN([C@@H](C)CO)C(=O)c2cc(NS(=O)(=O)c3cccs3)ccc2O1 | . | 81.0* | 2.9 | 3.2 | . | .
CS(=O)(=O)c1ccc(C(=O)OCc2nnc(-c3ccccc3)o2)cc1[N+](=O)[O-] | 65.9* | 33.7 | ? | 34.8 | 66.4* | -4.8
Cc1ccc(S(=O)(=O)Nc2ccccc2C(=O)Nc2nc(-c3ccc(F)cc3)cs2)cc1 | 75.3* | 77.4* | 32.8 | 13.3 | 93.5* | 21.3
Cc1cc(C(=O)CN2C(=O)C3CC=CCC3C2=O)c(C)n1-c1ccccc1 (stereo unspecified) | -15.1 | -107.0 | . | . | 55.5* | -8.5
CC(=O)Nc1nc2cc3c(cc2s1)OCCO3 | -45.8 | -55.2 | 37.6 | 25.5 | 30.5 | 9.4
O=C(C[C@H]1CC[C@H]2[C@@H](COC[C@H](O)CN2Cc2cc(F)ccc2F)O1)N[C@@H]1CCN(Cc2ccccc2)C1 | . | -4.7 | -14.3 | -4.2 | . | .
O=C(C[C@@H]1C=C[C@@H](NS(=O)(=O)c2cccc(F)c2)[C@H](CO)O1)NCc1ccc2c(c1)OCO2 | . | 9.5 | -23.4 | 7.6 | . | .
